Compound activity: PubChem, National Center for Advancing Translational Sciences (NCATS)
Sampled rows, rich in hits. Any-hit rate of the full collection: about 20%.
HCMV antiviral: qHTS Assay for inhibitors of the human cytomegalovirus (HCMV) | hit rate 4.5% among 410,000 | activity change, negative = inhibition, % at 57.5 µM | AID 1259415, 2018 | HFF cells, HCMV-luciferase reporter, 72 h; active compounds read low; in the data active means activity change below about -60%; inconclusive means no clear call, values can overlap the other calls; inactive means above about -39%
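Two-dose cell screen: HFF monolayers treated with compounds and infected with luciferase-expressing HCMV at 1 PFU/cell, 72 h at 37C, then lysed for luciferase measurement.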
Shiga toxin inh: A qHTS for Small Molecule Inhibitors of Shiga Toxin; Vero cells, Shiga toxin protein synthesis inhibition reporter; hit rate 9.2% among 290,000; inhibition, % at 38.7 µM; in the data active means inhibition mostly above about 28%, no sharp cut-off; inactive means mostly below about 43%
Pf growth 96h: Primary qHTS for delayed death inhibitors of the malarial parasite plastid, 96 hour incubation; P. falciparum luciferase reporter growth, 96 h; Potency, µM (highest dose often 28.7 µM), hits mostly inhibitors; hit rate 6.9% among 320,000; AID 504834, 2011
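Cell-based qHTS: luciferase-tagged P. falciparum in erythrocytes (2% hematocrit, 0.05% parasitemia final) incubated with compounds for 96 hours, 37 C, 5% CO2; luciferase detection reagent then added and luminescence measured.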
CHX counter: Cycloheximide Counterscreen for Small Molecule Inhibitors of Shiga Toxin; cell reporter, cycloheximide protein synthesis inhibition counterscreen; max response, %; hit rate 12% among 300,000; AID 2314, 2010; in the data active means max response mostly above about 13%, no sharp cut-off; inactive means mostly below about 14%; further: read at 38.3 µM for the half of the compounds with a filed dose
Pf growth 48h: Primary qHTS for delayed death inhibitors of the malarial parasite plastid, 48 hour incubation; P. falciparum luciferase growth in erythrocytes, 48 h; Potency, µM (top dose mostly 28.7 µM), usual class: inhibitors; hit rate 5.9% among 310,000; AID 504832, 2011
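Compounds are pin-transferred into medium, infected erythrocytes (2% hematocrit, 0.1% parasitemia final) are added, and plates sit one parasite generation at 37 C in 5% CO2. Detection reagent is then added and luminescence measured.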
Numbers stand for hits; – = inactive; ? = inconclusive; · = not tested or not shown; [ ] = remark or other dose. Unless noted, the call rests on the fitted dose curve; in most records, active means well fitted inhibition curve with a large enough effect; inconclusive means small, poorly fitted or top-dose-only effect, or another doubt; inactive means no such curve, though single readings can be large or run the other way.

SMILES	HCMV antiviral	Shiga toxin inh	Pf growth 96h	CHX counter	Pf growth 48h
CC(C)Sc1nc(SCC(=O)NCc2ccco2)c2c3c(sc2n1)COC(C)(C)C3	–	183	2.6µM	93	?
Cc1cc(Oc2ccc(C(C)(C)C)cc2)nc(N2CCOCC2)n1	–	–	10µM	–	·
CCCCNC(=O)CCn1nc(-c2ccccc2)c2ccccc2c1=O	·	–	–	–	–
O=C(Nc1ccc2c(c1)CCCN2C(=O)c1ccco1)c1cc([N+](=O)[O-])ccc1Cl	–	·	?	·	14.7µM
Cc1c(C(=O)Nc2cccc(Cl)c2)c2ccccn2c1CCc1ccncc1	–	37.1	?	–	–
O=C(NCc1ccc(Cl)cc1)c1ccc(-c2ccccc2C(F)(F)F)o1	–	–	–	–	–
C=C[C@@H]1c2cccc(C)c2N(S(=O)(=O)c2ccc(C)cc2)[C@H](c2ccc(OC(C)=O)cc2)C1(C#N)C#N	-79	·	·	·	·
O=C1C(=Cc2cccs2)CCc2ccccc21	–	·	·	·	·
Cc1ccc(NC(=S)N(CCN(C)C)C(C)c2ccco2)cc1C (stereo not drawn)	?	–	?	–	–
CCCCCCCCCCCCCCCCCCOC[C@H](COP(=O)([O-])OCC[N+](C)(C)C)OC	·	·	–	·	–
Cc1ccc2cc(C#N)c(N3CCCN(C(=S)NCCCN(C)C)CC3)nc2c1	–	–	?	–	10µM
COc1c(S(=O)(=O)N2CCN(C)CC2)ccc(Cl)c1Cl	–	–	–	–	?
Cc1ccc(S(=O)(=O)N2CCOCC2)cc1NC(=O)Cn1c(=O)ccn(Cc2ccccc2)c1=O	–	·	·	·	·
CC(=O)/C(=N\Nc1ccccc1Cl)Sc1nnc(-c2ccccc2)n1-c1ccccc1	-61.4	–	?	–	?
COC(=O)NNC(=O)COc1ccc(Cl)cc1	-108.4	–	–	–	–
Cc1cc(Cl)ccc1OCC(=O)Nc1ccccc1NS(=O)(=O)c1cccs1	–	–	–	23.5	–
CCCCNc1c(CCc2ccccc2)nc2nc(C)cc(C)n12	–	·	·	·	·
Cc1cccc(OCC(=O)O/N=C(\N)c2ccncc2)c1	–	59.3	?	19.7	–
COc1ccc(C(=O)N2CCC(C(=O)N3CCN(Cc4ccccc4)CC3)CC2)cc1	–	–	–	–	–
COc1cccc(OCc2nc3ncc(Br)cc3[nH]2)c1	–	–	?	17	–
Cc1ccc(S(=O)(=O)N(c2nc(N(C)C)nc(N(C)C)n2)n2cnnc2)cc1	–	–	·	–	–
CCC1CCCCN1CCCNC(=O)CN1C(=O)COc2ccc(S(=O)(=O)N3CCOCC3)cc21 (stereo not drawn)	–	–	?	–	–
CC(NC(=O)CC(c1ccccc1)c1cc(Cl)ccc1O)c1ccccc1 (stereo not drawn)	–	–	–	–	?
CCCCC1=NN(C(=O)c2ccncc2)C(O)(C(F)(F)F)C1 (stereo not drawn)	–	–	–	–	–
Cc1cccc(NC(=S)Nc2ccccn2)c1	–	62.0	–	32.6	–
SMILES	HCMV antiviral	Shiga toxin inh	Pf growth 96h	CHX counter	Pf growth 48h
CCCCSc1c(C)c2cc3c(cc2[nH]c1=O)OCO3	–	–	·	–	–
COc1ccc(-c2csc3ncnc(N4CCN(c5ccccc5[N+](=O)[O-])CC4)c23)cc1	·	–	9.3µM	–	?
O=C1c2ccccc2C(Nc2ccc(S(=O)(=O)N3CCCCC3)cc2)N1c1ccccn1 (stereo not drawn)	–	–	?	–	?
Fc1ccc(C2c3cccn3CCN2C(=S)Nc2cccc(Br)c2)cc1 (stereo not drawn)	–	–	?	–	11.7µM
COc1cc(/C=C/C(=O)NC(C)C2CC3CCC2C3)cc(OC)c1OC (stereo not drawn)	–	101	?	19	?
C/C=C(\C)c1nnc(NC(=O)OCC)s1	–	42.4	·	14.6	–
C#CCOCCOCCOCCNc1nc(N2CCN(C(=O)Cn3cc(CCO)nn3)CC2)nc(N2CCN(C(=O)Cn3cc(CCCCN)nn3)CC2)n1	–	·	·	·	·
CCOC(=O)NCc1ccc(S(=O)(=O)Nc2ccccc2C)cc1	–	–	13µM	–	·
CCc1cccc(NC(=O)CN(C)S(=O)(=O)c2cccc3cccnc23)c1	–	–	–	–	–
Cc1ccc2sc(N(CCCN(C)C)C(=O)c3ccc(S(=O)(=O)N4CCCCCC4)cc3)nc2c1C	–	·	?	·	?
CCOc1ccc(-n2nc3ccc(NC(=O)c4ccc5c(c4)OCCO5)cc3n2)cc1	-70.6	–	–	–	–
CCCNC(=O)N1CCN(C(c2ccccc2)c2ccccc2)CC1	–	–	–	–	?
Oc1c(C(c2ccccc2Cl)N2CCCC2)ccc2cccnc12 (stereo not drawn)	–	–	?	–	–[1.15 µM]
COc1cccc(C(=O)NC2=NCCS2)c1OC	–	63	?	31	–
